The record followed here is PubChem BioAssay (Tox21).

The nature of experiment [1]: qHTS assay to test for compound auto fluorescence at 535 nm (green) in HEK293 cells (AID 720680). (In general: Quantitative high-throughput screening tests each substance at several concentrations.)
Experiment [2] can be described thus: qHTS assay to test for compound auto fluorescence at 460 nm (blue) in HEK293 cell free culture (AID 720681). In short, it runs like this:
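Compounds were added to cell-free DMEM with 10% FBS and fluorescence read directly. The blue channel used 405 nm excitation and 460 nm emission, with triamterene as the reference fluorophore.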

A short description of experiment [3]: qHTS assay to test for compound auto fluorescence at 535 nm (green) in HEK293 cell free culture (AID 720682). A digest of the protocol:
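Green-label autofluorescence (485 nm excitation, 535 nm emission) measured on compound added to cell-free culture medium (DMEM, 10% FBS). Output is expressed relative to fluorescein.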

Experiment [4] can be described thus: qHTS assay to test for compound auto fluorescence at 590 nm (red) in HEK293 cell free culture (AID 720683). A digest of the protocol:
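Cell-free wells of DMEM with 10% FBS received compound, and intrinsic fluorescence was read at excitation/emission 540/590 nm. Values expressed as equivalence to Rose Bengal sodium.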

The nature of experiment [5]: qHTS assay to test for compound auto fluorescence at 590 nm (red) in HepG2 cell free culture (AID 720684). A digest of the protocol: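 Compound was pinned into wells holding MEM with 10% FBS and no cells, and red fluorescence was read at Ex/Em 540/590 nm. Signal is expressed as auto fluorescence equivalency relative to Rose Bengal sodium.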
A short description of experiment [6]: qHTS assay to test for compound auto fluorescence at 460 nm (blue) in HepG2 cell free culture (AID 720685). A digest of the protocol:
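Compound (23 nL) or DMSO pinned into cell-free MEM with 10% FBS; blue fluorescence read at 405/460 nm excitation/emission, expressed as auto-fluorescence equivalency to triamterene.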

Experiment [7] can be described thus: qHTS assay to test for compound auto fluorescence at 535 nm (green) in HepG2 cell free culture (AID 720686).
Experiment [8] can be described thus: qHTS assay to test for compound auto fluorescence at 460 nm (blue) in HepG2 cells (AID 720687). In short, it runs like this:
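HepG2 cells in MEM with 10% FBS, attached overnight at 37 C, were exposed to compound or DMSO for 1 hr at 37 C, 5% CO2. Blue fluorescence was read at 405/460 nm, with triamterene as reference fluorophore.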

In experiment [9] the target is Glucocorticoid receptor (Homo sapiens) (UniProt P04150). Kind of experiment: qHTS assay to identify small molecule agonists of the glucocorticoid receptor (GR) signaling pathway (AID 720691; active = well fitted activation curve with a large enough effect in the signal ratio in the repeat runs, not every such curve was filed as active; the % refers to the signal ratio). In short, it runs like this: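 Beta-lactamase reporter activity, read as fluorescence intensity, was measured in GR-bla HeLa cells exposed to compounds for 18 h at 37 C and then loaded with LiveBLAzer B/G FRET substrate for 2 h at room temperature.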

The target is the same in experiment [10]. Kind of experiment: qHTS assay to identify small molecule antagonists of the glucocorticoid receptor (GR) signaling pathway (AID 720692; active = well fitted inhibition curve with a large enough effect in the signal ratio in the repeat runs, not every such curve was filed as active; the % refers to the signal ratio). A digest of the protocol:
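Fluorescence from cleaved LiveBLAzer B/G FRET substrate reports GRE-driven beta-lactamase in HeLa cells; compounds are tested against 5 nM dexamethasone (final) over 18 h at 37 C, substrate incubation 2 h at room temperature.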

Experiment [11] is described as follows: qHTS assay to identify small molecule antagonists of the glucocorticoid receptor (GR) signaling pathway - cell viability counter screen (AID 720693). Also: nearly all actives have a fitted effect of over 55% in size.
A short description of experiment [12]: qHTS assay for identifying genotoxic compounds that show differential cytotoxicity against isogenic chicken DT40 cell lines with known DNA damage response pathways - Rev3 mutant cell line (AID 743014). Also: nearly all actives have a fitted effect of over 55% in size. Also: potency is read from the fitted curve at half-maximal effect.
Experiment [13] is described as follows: qHTS assay for identifying genotoxic compounds that show differential cytotoxicity against isogenic chicken DT40 cell lines with known DNA damage response pathways - Rad54/Ku70 mutant cell line (AID 743015). Also: nearly all actives have a fitted effect of over 60% in size. Also: potency is read from the fitted curve at half-maximal effect.
A short description of experiment [14]: qHTS assay to identify small molecule antagonists of the androgen receptor (AR) signaling pathway - cell viability counter screen (AID 743033; also: nearly all actives have a fitted effect of over 45% in size).
Experiment [15] is described as follows: qHTS assay to identify small molecule antagonists of the androgen receptor (AR) signaling pathway using the MDA cell line - cell viability counter screen (AID 743041; also: nearly all actives have a fitted effect of over 45% in size). In short, it runs like this:
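MDA-kb2 AR-luc cells (MMTV-luciferase, AR/GR responsive) treated with compounds plus R1881 agonist for 16 h at 37C. CellTiter-Fluor added at 15.5 h; fluorescence read after 30 min in the same wells.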

The nature of experiment [16]: qHTS assay for identifying genotoxic compounds that show differential cytotoxicity against isogenic chicken DT40 cell lines with known DNA damage response pathways - wild type cell line (AID 743012). Also: nearly all actives have a fitted effect of over 60% in size. In short, it runs like this: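 Quantitative HTS on parental DT40 cells: 40 h compound treatment at 37 C/5% CO2, with viability then determined by CellTiter-Glo luminescence. Values serve as the DNA repair-proficient reference for differential cytotoxicity.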

In experiment [17] the target is Androgen receptor (Homo sapiens) (UniProt P10275). Kind of experiment: qHTS assay to identify small molecule agonists of the androgen receptor (AR) signaling pathway (AID 743036; active = well fitted activation curve with a large enough effect in the signal ratio in the repeat runs, with a control signal flat, not every such curve was filed as active; the % refers to the signal ratio). A digest of the protocol: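 AR-UAS-bla HEK293 cells, plated 4 h before dosing, were treated with compound for 16 h at 37C. beta-Lactamase reporter read after 2 h with LiveBLAzer B/G FRET substrate at room temperature.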

Experiment [18] shares this target. The experiment can be described thus: qHTS assay to identify small molecule agonists of the androgen receptor (AR) signaling pathway using the MDA cell line (AID 743040; also: nearly all actives have a fitted effect of over 20% in size). In short, it runs like this: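 MDA-kb2 breast carcinoma cells carrying MMTV-luciferase (responsive to AR and GR), plated 5 h then treated 16 h with compounds at 37C, 0% CO2. Read-out was ONE-Glo luminescence after 30 min at room temperature.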

Experiment [19] shares this target. The experiment can be described thus: qHTS assay to identify small molecule antagonists of the androgen receptor (AR) signaling pathway using the MDA cell line (AID 743042; also: nearly all actives have a fitted effect of over 55% in size). In short, it runs like this:
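MDA-kb2 breast carcinoma cells carrying MMTV-luciferase (AR/GR responsive) were co-treated with compounds and the agonist R1881 for 16 h at 37C. Inhibition read as ONE-Glo luminescence; CellTiter-Fluor fluorescence measured in parallel for cytotoxicity.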

Experiment [20] shares this target. The experiment can be described thus: qHTS assay to identify small molecule antagonists of the androgen receptor (AR) signaling pathway (AID 743035; active = well fitted inhibition curve with a large enough effect in the signal ratio in the repeat runs, not every such curve was filed as active; the % refers to the signal ratio). A digest of the protocol: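 Cell line: GeneBLAzer AR-UAS-bla GripTite (HEK293). Stimulus: R1881 added after compound. Exposure: 16 h, 37C, 5% CO2. Readout: LiveBLAzer B/G FRET fluorescence after 2 h at room temperature.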

Structures are written as SMILES. Values without a mark were called inactive. Records with an inconclusive call do not appear. The source made the active and inactive calls. Unless noted, calls follow the shape of the dose curve; as a rule, active = well fitted curve in the direction sought with a large enough effect in the repeat runs; inconclusive = weak or mixed curves; inactive = no such curve, though single readings can be large; an effect the other way counts as inactive or inconclusive.
% is scaled to controls: 0 for no effect and ±100 for the full control effect.

Chain of Glucocorticoid receptor (Homo sapiens) (P04150 whole entry, looked up): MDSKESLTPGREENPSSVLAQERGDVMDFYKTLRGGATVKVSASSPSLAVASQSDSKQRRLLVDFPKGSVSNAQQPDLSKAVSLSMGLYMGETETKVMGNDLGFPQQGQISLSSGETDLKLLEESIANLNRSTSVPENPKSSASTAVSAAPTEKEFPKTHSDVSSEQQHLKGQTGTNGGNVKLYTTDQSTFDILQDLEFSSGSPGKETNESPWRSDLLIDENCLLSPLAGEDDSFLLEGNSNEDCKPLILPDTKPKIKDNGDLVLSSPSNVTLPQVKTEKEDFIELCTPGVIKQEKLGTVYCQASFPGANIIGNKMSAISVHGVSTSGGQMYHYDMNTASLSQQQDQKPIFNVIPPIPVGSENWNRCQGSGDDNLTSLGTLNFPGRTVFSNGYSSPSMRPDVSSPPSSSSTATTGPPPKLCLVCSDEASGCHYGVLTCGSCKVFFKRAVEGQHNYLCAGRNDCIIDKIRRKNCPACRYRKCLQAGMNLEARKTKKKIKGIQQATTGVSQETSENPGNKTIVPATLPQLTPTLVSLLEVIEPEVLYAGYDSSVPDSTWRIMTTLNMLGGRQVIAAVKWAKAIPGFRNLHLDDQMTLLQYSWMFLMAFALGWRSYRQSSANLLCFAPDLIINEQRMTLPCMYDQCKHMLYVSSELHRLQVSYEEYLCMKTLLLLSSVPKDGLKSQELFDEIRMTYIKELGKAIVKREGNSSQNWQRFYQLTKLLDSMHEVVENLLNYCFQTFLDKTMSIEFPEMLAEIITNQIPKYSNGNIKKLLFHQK
Chain of Androgen receptor (Homo sapiens) (P10275 whole entry, looked up): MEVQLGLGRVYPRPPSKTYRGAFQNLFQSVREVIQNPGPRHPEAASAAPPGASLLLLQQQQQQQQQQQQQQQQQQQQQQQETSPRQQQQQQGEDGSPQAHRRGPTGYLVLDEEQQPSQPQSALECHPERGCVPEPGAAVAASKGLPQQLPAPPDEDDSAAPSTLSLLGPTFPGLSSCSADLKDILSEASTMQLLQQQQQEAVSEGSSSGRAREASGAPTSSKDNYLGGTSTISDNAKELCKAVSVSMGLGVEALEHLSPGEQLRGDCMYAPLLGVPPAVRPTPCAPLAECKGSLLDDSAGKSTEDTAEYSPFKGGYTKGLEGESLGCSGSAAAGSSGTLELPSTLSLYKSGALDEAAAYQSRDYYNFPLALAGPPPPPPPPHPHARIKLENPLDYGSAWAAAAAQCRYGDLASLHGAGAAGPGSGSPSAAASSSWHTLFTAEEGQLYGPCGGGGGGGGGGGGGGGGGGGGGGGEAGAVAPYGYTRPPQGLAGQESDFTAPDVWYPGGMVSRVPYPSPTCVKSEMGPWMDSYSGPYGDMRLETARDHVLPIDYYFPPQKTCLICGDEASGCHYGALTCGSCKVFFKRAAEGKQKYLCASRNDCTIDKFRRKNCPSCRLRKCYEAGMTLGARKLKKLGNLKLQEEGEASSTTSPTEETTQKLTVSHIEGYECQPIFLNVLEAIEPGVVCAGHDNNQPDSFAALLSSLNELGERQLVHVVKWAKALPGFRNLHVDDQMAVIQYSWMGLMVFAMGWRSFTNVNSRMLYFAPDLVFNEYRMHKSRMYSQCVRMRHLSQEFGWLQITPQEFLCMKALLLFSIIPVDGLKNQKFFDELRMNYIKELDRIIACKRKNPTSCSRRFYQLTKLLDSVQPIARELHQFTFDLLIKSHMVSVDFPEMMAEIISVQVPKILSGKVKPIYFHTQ

In the case of `c1ccc2cnncc2c1`, the molecule was called inactive in experiment [1], in [3], in experiment [4], in experiment [5], in experiment [7] and in [11]. For the same molecule, in experiment [14], the outcome was inactive. For the same molecule, the Potency result in experiment [2], in experiment [6], in experiment [8], in [9], in [10] and in [12] was “inactive” throughout. For the same molecule, the Potency entry in [13] and in experiment [15] was “inactive” each time.
Consider `CC1CCN(CCCC(=O)c2ccc(F)cc2)CC1`, for which the outcome in experiment [1], in [3], in experiment [4], in experiment [5], in experiment [7] and in experiment [11] was inactive. Moreover, the molecule was called inactive in [14]. In addition, the Potency entry in [2], in experiment [6], in experiment [8], in [9] and in [10] was “inactive” throughout. The Potency in [13] was 7.5 µM (active).
Regarding `C1=C\CC/C=C\CC/C=C\CC/1`, the molecule was called inactive in [1], in experiment [3], in [4], in experiment [5], in experiment [7] and in experiment [11]. In addition, in experiment [14], the molecule was called inactive. The Potency result in experiment [2], in experiment [6], in experiment [8], in experiment [9], in experiment [16] and in experiment [12] was “inactive” in each case. Further, the Potency result in experiment [13] and in experiment [15] was “inactive” each time.
`OCc1ccccn1`: the molecule was classed as inactive in experiment [1], in experiment [3], in experiment [4], in [5], in experiment [7] and in experiment [14]. Besides, the Potency entry in [2], in [6], in [8], in experiment [9], in experiment [10] and in [16] was “inactive” in each case. The Potency result in experiment [12] and in experiment [15] was “inactive” each time.
In the case of `C(=C(c1ccccc1)c1ccccc1)c1ccccc1`, the result in [1], in experiment [3], in [4], in [5], in experiment [7] and in experiment [11] was inactive. In [14], the call was inactive. The Potency entry in experiment [2], in experiment [6], in [8], in [9], in [10] and in experiment [16] was “inactive” each time. Also, the Potency result in [15] is “inactive”.
Take `NS(=O)(=O)c1cc2c(cc1Cl)NC(CSCc1ccccc1)=NS2(=O)=O`: the fluorescence, % of fluorescein in experiment [1] is -0.0376% [at 18.6 µM]. Moreover, the fluorescence, % of fluorescent control is -0.0458% [at 18.6 µM] in experiment [2], 0.107% [at 18.6 µM] in experiment [4], -0.0404% [at 18.6 µM] in experiment [6] and 0.19% [at 18.6 µM] in [8]. The activity change in experiment [3] is -0.222% [at 18.6 µM]. In addition, the fluorescence, % of Rose Bengal in experiment [5] was 0.12% [at 18.6 µM]. Besides, the fluorescence, % of fluorescein control in experiment [7] is -0.0451% [at 18.6 µM]. Besides, the Potency result in experiment [9], in [10], in experiment [16] and in experiment [15] was “inactive” in each case. The result in experiment [11] was inactive.
With `CCCCCCCCCCCCCCCCCC(=O)OCCCCCCCCCCCCCC(C)C`, the call in [1], in [3], in [4], in experiment [5], in experiment [7] and in experiment [11] was inactive. The molecule was classed as inactive in experiment [14]. The Potency entry in [2], in experiment [6], in experiment [8], in [9], in experiment [10] and in [16] was “inactive” each time. Further, the Potency result in experiment [12] and in experiment [15] was “inactive” each time.
Consider `CCCCCN(CCCCC)C(=O)C(CCC(=O)O)NC(=O)c1ccc(Cl)c(Cl)c1` (configuration not stated), for which the result in [1], in experiment [3], in experiment [4], in experiment [5], in experiment [7] and in experiment [11] was inactive. Also, the outcome in experiment [14], in experiment [17] and in experiment [19] was inactive. Moreover, the Potency entry in experiment [2], in [6], in experiment [8], in [9], in experiment [10] and in [16] was “inactive” throughout. Moreover, the Potency entry in experiment [13], in [18] and in experiment [15] was “inactive” throughout.
`C#CC(O)C(CC)CCCC` (configuration not stated): the call in experiment [1], in experiment [3], in experiment [4], in [5], in [7] and in experiment [11] was inactive. The molecule was classed as inactive in [14], in experiment [17] and in experiment [19]. In addition, the Potency result in [2], in experiment [6], in [8], in [9], in experiment [16] and in experiment [12] was “inactive” in each case. The Potency entry in [13], in [20], in [18] and in [15] was “inactive” in each case.
As for `OCCN1C[C@H](O)[C@@H](O)[C@H](O)[C@H]1CO`, the outcome in experiment [1], in [3], in experiment [4], in experiment [5], in experiment [7] and in experiment [14] was inactive. For the same molecule, the call in experiment [17] and in [19] was inactive. The Potency entry in experiment [2], in experiment [6], in experiment [8], in experiment [9], in [10] and in experiment [16] was “inactive” each time. Further, the Potency result in experiment [12], in [13], in experiment [20], in experiment [18] and in experiment [15] was “inactive” each time.
In the case of `O=C(O)CCNC(=O)c1ccc(N=Nc2ccc(O)c(C(=O)O)c2)cc1`, the molecule was classed as inactive in experiment [1], in experiment [3], in experiment [4], in [5], in experiment [7] and in experiment [11]. In experiment [14], the call was inactive. Moreover, the Potency entry in [2], in experiment [6], in experiment [8], in experiment [9], in experiment [10] and in experiment [16] was “inactive” throughout. Besides, the Potency entry in experiment [12] and in [15] was “inactive” throughout.
Take `COc1cc(C)cc(O)c1`: the molecule was classed as inactive in experiment [1], in experiment [3], in experiment [4], in experiment [5], in experiment [7] and in [11]. Besides, the molecule was called inactive in experiment [14]. Further, the Potency result in experiment [2], in experiment [6], in experiment [8], in experiment [9], in [16] and in experiment [12] was “inactive” throughout. Moreover, the Potency result in experiment [13] and in experiment [15] was “inactive” in each case.
Regarding `C=CC(=O)N1CCOCC1`, the outcome in experiment [1], in experiment [3], in [4], in experiment [5], in experiment [7] and in experiment [11] was inactive. In addition, in [14], the result was inactive. Also, the Potency result in [2], in [6], in [8], in [9], in experiment [12] and in experiment [13] was “inactive” in each case. In addition, in experiment [15], the Potency result is “inactive”.
For the molecule `Cn1ccc2cc3c(cc21)CCN3C(=O)Nc1cccnc1`, the outcome in [1], in experiment [3], in [4], in experiment [5], in experiment [7] and in experiment [11] was inactive. Besides, in experiment [14], the call was inactive. Besides, the Potency entry in experiment [2], in experiment [6], in experiment [8], in experiment [9] and in experiment [15] was “inactive” throughout. Besides, the Potency in experiment [12] was 13.3 µM (active).
